These results are taken from publication PMC4336329 (PLoS ONE, 2015).

Molecules are shown by their SMILES. The whole screen tested about 310,000 compounds, of which about 14,000 (4.5%) showed an effect of 50% or more. The effect is printed as a negative number. Only a selection was taken, and strong results are over-represented in it overall.
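Note: peak tail current of the secondary pulse compared with the same well before compound.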

human ether-à-go-go-related gene (hERG) potassium channel, sequence (Q12809 whole entry, looked up): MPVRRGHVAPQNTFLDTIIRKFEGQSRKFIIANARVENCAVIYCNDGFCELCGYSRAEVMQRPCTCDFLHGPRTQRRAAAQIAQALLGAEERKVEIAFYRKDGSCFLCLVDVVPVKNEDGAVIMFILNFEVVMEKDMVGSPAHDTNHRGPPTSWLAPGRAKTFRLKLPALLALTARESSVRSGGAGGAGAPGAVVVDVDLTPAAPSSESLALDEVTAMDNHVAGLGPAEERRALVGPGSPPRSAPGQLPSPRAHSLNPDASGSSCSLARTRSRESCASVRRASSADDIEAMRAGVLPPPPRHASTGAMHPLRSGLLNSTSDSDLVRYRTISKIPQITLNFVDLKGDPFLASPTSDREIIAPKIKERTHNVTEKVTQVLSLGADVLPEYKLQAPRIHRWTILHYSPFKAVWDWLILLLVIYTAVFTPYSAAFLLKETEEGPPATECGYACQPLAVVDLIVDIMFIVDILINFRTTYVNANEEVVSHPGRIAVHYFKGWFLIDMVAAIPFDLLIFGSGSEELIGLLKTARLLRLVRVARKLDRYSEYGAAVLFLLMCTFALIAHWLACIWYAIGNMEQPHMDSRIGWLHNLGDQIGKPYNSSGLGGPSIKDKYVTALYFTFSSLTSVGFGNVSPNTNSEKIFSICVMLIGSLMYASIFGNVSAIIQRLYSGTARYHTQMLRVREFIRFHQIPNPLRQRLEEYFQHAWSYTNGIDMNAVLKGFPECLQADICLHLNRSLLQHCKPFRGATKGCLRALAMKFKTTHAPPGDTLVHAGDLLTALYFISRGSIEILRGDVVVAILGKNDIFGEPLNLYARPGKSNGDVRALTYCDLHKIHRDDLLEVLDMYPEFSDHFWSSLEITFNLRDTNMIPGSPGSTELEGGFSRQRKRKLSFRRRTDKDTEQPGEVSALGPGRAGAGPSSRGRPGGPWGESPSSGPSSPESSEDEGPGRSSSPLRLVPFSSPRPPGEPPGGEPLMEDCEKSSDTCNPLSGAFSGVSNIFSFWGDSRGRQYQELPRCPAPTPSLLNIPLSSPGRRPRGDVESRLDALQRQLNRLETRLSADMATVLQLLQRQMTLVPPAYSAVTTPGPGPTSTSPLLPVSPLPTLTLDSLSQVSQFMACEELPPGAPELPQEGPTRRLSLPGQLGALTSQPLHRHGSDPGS

The test addresses human ether-à-go-go-related gene (hERG) potassium channel (human, UniProt Q12809). Description: primary screen, population patch clamp on CHO cells stably expressing hERG; higher = less effect of the substance.
In the case of `CCOC(=O)c1c(NC(=O)COC(=O)Cn2cnc3ccccc32)sc2c1CCC(C)C2` (stereo not drawn), the “hERG current change (%, negative = inhibition) at 10uM” value is -3.78%. The same measure for `Cc1nn(CC(=O)NCC(C)c2ccccc2)c(=O)c2cc3occc3n12` (stereo not drawn): -3.5%; for `CCC(NC(=O)c1cc(COc2cncc(Cl)c2)on1)c1ccncc1` (stereo not drawn): 8.75%. The figure for `CC(CCc1ccco1)NC(=O)c1cc2c(-c3ccccc3F)nn(C)c2s1` (stereo not drawn) is -5.86%. As for `Cc1ccc(C(=O)NCCNC(=O)c2ccc(C)nc2)cc1`, the “hERG current change (%, negative = inhibition) at 10uM” value is recorded as 5.21%.

For the compound `CC(C(=O)N1CCc2ccccc21)N(C)CC(=O)Nc1ccc(F)cc1` (stereo not drawn), the “hERG current change (%, negative = inhibition) at 10uM” value came to -47.9%. The same measure for `O=C(N/N=C/c1cccnc1)c1ccccc1OCc1ccc(Br)cc1`: -52.6%; for `CC(Nc1ccc(Cl)cc1)C(=O)NN` (stereo not drawn): -5.86%.

With `Nc1nonc1-n1nnc(C(=O)N/N=C/c2ccccc2)c1CSc1ccc(Cl)cc1`, the “hERG current change (%, negative = inhibition) at 10uM” value is listed as -23.6%. As to `COc1ccc(NC(=O)CSc2nc3c([nH]c4ccccc43)c(=O)n2C)c(OC)c1`, the “hERG current change (%, negative = inhibition) at 10uM” value is 19%. The figure for `COC(=O)c1cc(OC)c(OC)cc1NC(=O)c1cc(C(C)(C)C)oc1C` is 5.71%; for `Cc1cccn2c(=O)nc(SCC(=O)N3CCCCC3)nc12` it is -18.6%.

Turning to `CCC(=O)c1ccccc1OCCCN1CCC(Cc2ccccc2)CC1.O=C(O)C(=O)O`, the “hERG current change (%, negative = inhibition) at 10uM” value was -78.5%. In the case of `O=C(CCn1nc(-c2ccccc2)ccc1=O)NCCCN1CCCCCC1`, the “hERG current change (%, negative = inhibition) at 10uM” value is on record as -73%. The same measure for `CC1CCN(c2nc3ccc(C(=O)O)cc3s2)CC1`: 22.8%; for `CCn1c(SCC(=O)N=Nc2c(O)[nH]c3ccccc23)nnc1-c1ccc(C(C)(C)C)cc1`: -5.11%. The figure for `CN(Cc1ccccc1)Cc1nc2c(c(=O)n(C)c(=O)n2C)n1Cc1ccc(F)cc1` is -55.6%. The figure for `CCC(C(=O)NCc1ccc(C)cc1)c1ccccc1` (stereo not drawn) is -1.35%.

`Br.COC(=O)c1ccc(OCCN2C3=NCCN3c3ccccc32)cc1`: the “hERG current change (%, negative = inhibition) at 10uM” value is on record as -68.7%. The same measure for `O=C(CSc1nc(-c2ccccc2)cs1)NCc1ccco1`: -14.9%; for `Cc1cccc(C)c1N1CCc2cn[nH]c21`: 8.17%. Take `COC(=O)C1CCN(C(=O)COC(=O)c2oc3ccc(OC)cc3c2C)CC1`: the “hERG current change (%, negative = inhibition) at 10uM” value is reported as -17.3%. The figure for `c1ccn2cc(-c3ccc4c(c3)OCCO4)nc2c1` is 1.08%; for `S=C(NC1CCCCC1)N1CCc2ccccc2C1` it is -5.33%. Take `Cc1noc(C)c1C(=O)NCc1ccco1`: the “hERG current change (%, negative = inhibition) at 10uM” value was 0.0994%. With `CCCNC(=O)C1CCN(c2ccc(S(=O)(=O)N3CCOCC3)cc2Cl)CC1`, the “hERG current change (%, negative = inhibition) at 10uM” value was determined as 6.36%. As to `CSCC(C)N1CCC(CO)(CCCc2ccccc2)CC1` (stereo not drawn), the “hERG current change (%, negative = inhibition) at 10uM” value is -55.7%.

As to `CCOc1ccccc1NC(=O)c1cccc2c1C(=O)N(C1CCCCC1)C2`, the “hERG current change (%, negative = inhibition) at 10uM” value is 9.57%. The same measure for `COc1ccccc1-c1cc2nc(C)c(CCC(=O)NC(C)CCc3ccco3)c(C)n2n1` (stereo not drawn): -62.5%; for `O=C(CSc1nc2ccccc2c(=O)n1-c1ccccc1)NCc1ccco1`: -15.1%; for `CCOC(=O)[C@@H]1[C@H]2COc3ccccc3[C@@H]2N2C(=O)N(c3ccccc3)C(=O)[C@@]12C`: 11.4%. The same measure for `CC(=O)c1cn(CC(=O)Nc2ccccc2F)c2ccccc12`: 2.54%; for `COc1ccc(-n2cc(CNC3CCOCC3)c(-c3cccc(F)c3)n2)cc1`: -48.2%. The same measure for `CCCn1c2ccccc2c2cnn(CC(=O)N3CCN(C4CCCCC4)CC3)c(=O)c21`: -72.6%; for `COC(=O)c1cc(C(=O)Nc2ccc(Cl)cn2)cc([N+](=O)[O-])c1`: -19%. Turning to `Cc1[nH]c2ccccc2c1C(=O)CSc1nc2ccccc2c(=O)n1CCCN1CCOCC1`, the “hERG current change (%, negative = inhibition) at 10uM” value is listed as -5.57%.

Consider `Cn1c(=O)c2c(nc(CN3CCc4ccccc4C3)n2Cc2ccccc2)n(C)c1=O`, for which the “hERG current change (%, negative = inhibition) at 10uM” value was -17.5%.

On to `COc1c2ccoc2c(OC)c2oc(=O)ccc12`, for which the “hERG current change (%, negative = inhibition) at 10uM” value is -5.65%. In the case of `CC(=O)NC(CC(=O)O)c1ccc([N+](=O)[O-])cc1` (stereo not drawn), the “hERG current change (%, negative = inhibition) at 10uM” value is 10.6%. Consider `COc1ccc(C(=O)OCC(=O)N(C)C2CCS(=O)(=O)C2)cc1S(=O)(=O)N(C)Cc1ccccc1` (stereo not drawn), for which the “hERG current change (%, negative = inhibition) at 10uM” value is recorded as -15.7%. The same measure for `CCS(=O)(=O)N1CCN(S(=O)(=O)c2ccc(F)cc2)CC1`: -18.4%. In the case of `CSc1ccccc1OCc1cc(C(=O)NCCn2nc(C)cc2C)no1`, the “hERG current change (%, negative = inhibition) at 10uM” value was -0.00922%.

With `Cc1ccc(-c2nc(C#N)c(N3CCC(C)CC3)o2)cc1`, the “hERG current change (%, negative = inhibition) at 10uM” value is reported as 17.5%. The same measure for `C[C@@H](CN1C2=NC[C@H](Cc3ccccc3)N2C[C@H]1Cc1ccc(O)cc1)NC(=O)CCC1CCCCC1`: -71.2%. For `O=C(NC(c1ccccc1)C(Cl)(Cl)Cl)c1ccccc1` (stereo not drawn), the “hERG current change (%, negative = inhibition) at 10uM” value was found to be -11.3%. Consider `COCCCn1c(N)c(C(=O)OC(C)COC)c2nc3ccccc3nc21` (stereo not drawn), for which the “hERG current change (%, negative = inhibition) at 10uM” value is recorded as 0.737%. The figure for `C/C(CC(=O)N(C(C)C)C(C)C)=N\NC(=O)COc1ccc(Cl)cc1Cl` is -22.6%; for `O=C(COc1ccccc1Cl)N1CCN(c2ccc([N+](=O)[O-])c(N3CCOCC3)c2)CC1` it is -25.7%.
